Source: PubChem
MITF inhib = inhibitors of MITF; 37,000 tested, 0.28% active; inhibition, % (concentration not given with the values); TRPM1 promoter luciferase, luminescence, 24 h; in the data active means inhibition above about 85%; inconclusive means no clear call, values can overlap the other calls; inactive means below about 68%;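 further: human melanocyte line stably carrying TRPM1 promoter luciferase reporter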
NOMO-1 viab = STK33 inhibitor candidate reducing NOMO-1 cell viability | 37,000 tested, 7.5% active | NOMO-1 AML viability, CellTiter-Glo luminescence, 72 h | inhibition, % (no concentration beside the values); in the data active means inhibition above about 80%; inconclusive means no clear call, values can overlap the other calls
Shh pathway inh = blocks Sonic Hedgehog signaling; inhibition, % (concentration not given with the values); AID 2313; Shh-LIGHT2 Gli-luciferase reporter, 30 h; 22,000 tested, 2.1% active;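 active means mean inhibition across valid replicates above about 65%, limit read from the data; inconclusive means mean under the limit, yet half or more replicates past it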;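 further: pathway switched on by Shh-conditioned medium diluted 1 in 25 in low serum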
* marks the source's active call; other numbers are inactive results. Shown are actives, neighbours in structure and some others; about 8.1% of the full set was active somewhere.

Screening O=C(COc1ccc(Cl)c2cccnc12)Nc1cccc([N+](=O)[O-])c1 returned MITF inhib -19 and NOMO-1 viab 1.
`O=C(NCc1ccco1)c1cnn2c(C(F)F)cc(C3CC3)nc12` gave MITF inhib -10 and NOMO-1 viab 23.
Screening O=C(Nc1cccc([N+](=O)[O-])c1)C1CCCN(S(=O)(=O)c2ccc(F)cc2)C1 (centres undefined) returned MITF inhib 7 and NOMO-1 viab 13.
C[C@@H]1CCCCO[C@@H](CN(C)Cc2ccccc2)[C@@H](C)CN([C@H](C)CO)C(=O)c2cc(NS(=O)(=O)c3ccc(Cl)cc3)ccc2O1 was read as MITF inhib 5, NOMO-1 viab 40 and Shh pathway inh 24.
Screening COc1ccc([N+](=O)[O-])cc1NC(=O)C(CC(C)C)N1C(=O)c2ccccc2C1=O (centres undefined) returned MITF inhib 1 and NOMO-1 viab 28.
`Cc1ccc(OCC(=O)Nc2sc(C)c(C)c2C(N)=O)cc1` gave MITF inhib -38 and NOMO-1 viab 30.
For Cc1ccc(Nc2nnc(-c3ccc(C)c(S(=O)(=O)NCC4CCCO4)c3)c3ccccc23)cc1 (centres undefined) the results were MITF inhib -2, NOMO-1 viab 119* and Shh pathway inh 91*.
Screening C/C=C1\C(O[C@@H]2O[C@H](CO[C@@H]3O[C@H](CO)[C@@H](O)[C@H](O)[C@H]3O)[C@@H](O)[C@H](O)[C@H]2O)OC=C(C(=O)OC)C1CC(=O)OCCc1ccc(O)cc1 (some centres undefined) returned MITF inhib 13, NOMO-1 viab 3 and Shh pathway inh 0.
Screening Cc1ccc(NC(=O)C(C)Sc2nnc(C)s2)cc1 (centres undefined) returned MITF inhib -3 and NOMO-1 viab -4.
`C[C@H]1CN([C@@H](C)CO)C(=O)c2cc(NS(=O)(=O)c3ccccc3)ccc2O[C@H]1CN(C)C(=O)Nc1ccccc1` gave MITF inhib -6, NOMO-1 viab 3 and Shh pathway inh -7.
CCOC(=O)c1c(NC(=O)COc2ccc(F)cc2)sc2c1CCCC2 was read as MITF inhib -2 and NOMO-1 viab 12.
`CC(C)NC(=O)Nc1cccc2c1O[C@H](CN(C)S(=O)(=O)c1ccc(Cl)cc1)[C@@H](C)CN([C@H](C)CO)C2=O` gave MITF inhib 1, NOMO-1 viab 15 and Shh pathway inh -4.
`C[C@H]1CN([C@@H](C)CO)C(=O)Cc2cc(NC(=O)CCCCCC(=O)Nc3ccccc3N)ccc2O[C@H]1CN(C)CC1CCCCC1` gave MITF inhib 21 and NOMO-1 viab 138*.
Screening Cc1nc([N+](=O)[O-])c(Sc2nc3ccccc3[nH]2)n1Cc1ccccc1 returned MITF inhib 16 and NOMO-1 viab 101*.
`CCn1c(SCC(=O)Nc2ccc3c(c2)OCCO3)nnc1-c1ccccc1` gave MITF inhib -10 and NOMO-1 viab 27.
Cc1noc(C)c1S(=O)(=O)Nc1ccc2c(c1)C(=O)N([C@H](C)CO)C[C@@H](C)[C@@H](CN(C)Cc1ccc(Oc3ccccc3)cc1)O2 was read as MITF inhib 9, NOMO-1 viab 105* and Shh pathway inh 43.
COc1ccc(S(=O)(=O)N(C)C[C@H]2Oc3ccc(NC(=O)Nc4ccc(C(F)(F)F)cc4)cc3CC(=O)N([C@@H](C)CO)C[C@H]2C)cc1 was read as MITF inhib 19, NOMO-1 viab 51 and Shh pathway inh -2.
`C[C@@H]1CN([C@@H](C)CO)C(=O)c2cc(NS(=O)(=O)c3ccccc3)ccc2O[C@@H]1CN(C)Cc1ccc(Oc2ccccc2)cc1` gave MITF inhib 23, NOMO-1 viab 118* and Shh pathway inh 22.
For COc1ccc(S(=O)(=O)NCc2ccccc2)cc1-c1nnc2c3ccccc3c(C)nn12 the results were MITF inhib 36 and NOMO-1 viab 116*.
Screening CS(=O)(=O)N(CC(=O)Nc1ccc(C(F)(F)F)cc1)c1cccc(C(F)(F)F)c1 returned MITF inhib 16 and NOMO-1 viab 67.
For CN1C(=O)c2cccc3cccc(c23)[S+]1c1ccccc1C(=O)O (centres undefined) the results were MITF inhib -2, NOMO-1 viab 20 and Shh pathway inh -35.
COc1ccc(NC(=O)Nc2ccc3c(c2)C(=O)N([C@H](C)CO)C[C@H](C)[C@@H](CN(C)Cc2ccc(C(F)(F)F)cc2)O3)cc1 was read as MITF inhib 27, NOMO-1 viab 107* and Shh pathway inh 10.
For C[C@@H]1CN([C@H](C)CO)C(=O)c2cc(NC(=O)Nc3ccc(C(F)(F)F)cc3)ccc2O[C@H]1CN(C)Cc1ccc(-c2ccccc2)cc1 the results were MITF inhib 10, NOMO-1 viab 126* and Shh pathway inh -12.
For C/C=C/C1C2OC3=C(C(=O)OC3(C)O)C(=O)C1(C)C1CC(O)C(C)CC1C2O (centres undefined) the results were MITF inhib 7, NOMO-1 viab -9 and Shh pathway inh 4.
For C[C@@H]1CN([C@H](C)CO)C(=O)c2cc(NC(=O)Nc3ccc(C(F)(F)F)cc3)ccc2O[C@@H]1CN(C)S(=O)(=O)c1ccccc1 the results were MITF inhib 50, NOMO-1 viab 45 and Shh pathway inh 27.
C[C@@H]1CCCCO[C@@H](CN(C)C(=O)Nc2cccc3ccccc23)[C@@H](C)CN([C@H](C)CO)C(=O)c2cc(NS(=O)(=O)c3ccccc3)ccc2O1 was read as MITF inhib 29, NOMO-1 viab 55 and Shh pathway inh 21.
`C[C@H]1CN([C@@H](C)CO)C(=O)c2cc(NS(=O)(=O)c3ccccc3)ccc2O[C@H]1CN(C)Cc1ccc(Oc2ccccc2)cc1` gave MITF inhib 6 and NOMO-1 viab 53.
`COc1ccc(C(=O)NCC(=O)Nc2cccc(C(F)(F)F)c2)cc1` gave MITF inhib -11 and NOMO-1 viab -28.
`O=C(NCCNc1ccc(C(F)(F)F)cc1[N+](=O)[O-])c1ccc(F)cc1` gave MITF inhib 0 and NOMO-1 viab 18.
CC1CC(=O)C2=C(CCC34OC23C(=O)c2cccc(O)c2C4O)C1 (centres undefined) was read as MITF inhib 15, NOMO-1 viab 100* and Shh pathway inh -3.
`C[C@@H]1CN([C@@H](C)CO)C(=O)c2cccc(NC(=O)c3nc4ccccc4s3)c2O[C@H]1CN(C)Cc1ccc2c(c1)OCO2` gave MITF inhib 55, NOMO-1 viab inconclusive and Shh pathway inh -3.
`Cc1noc(C)c1S(=O)(=O)Nc1ccc2c(c1)C(=O)N([C@@H](C)CO)C[C@H](C)[C@@H](CN(C)S(C)(=O)=O)O2` gave MITF inhib -2 and NOMO-1 viab -6.
Screening C[C@H](CO)N1C[C@H](C)[C@H](CN(C)S(=O)(=O)c2ccc(Cl)cc2)Oc2c(NC(=O)Nc3ccc(C(F)(F)F)cc3)cccc2C1=O returned MITF inhib 10, NOMO-1 viab 53 and Shh pathway inh 100*.
Screening C[C@@H]1CN([C@@H](C)CO)C(=O)c2cccc(N(C)C)c2O[C@H]1CN(C)Cc1ccc(C(=O)Nc2ccccc2N)cc1 returned MITF inhib -5 and NOMO-1 viab 90*.
`Cc1ccc(-c2csc3nnc(SCC(=O)c4ccc(Cl)c(Cl)c4)n23)cc1` gave MITF inhib 32 and NOMO-1 viab 103*.
